# Screening results as filed in PubChem BioAssay.
# Compounds with a hit are over-represented: about 4.8% of the library has one in this group of screens.
# NF-kB neuron act: NF-kB expression increase, human neuronal cells | NF-kB reporter expression; active compounds read high | fold change at 12.5 µM | actives 1.6% (n = 190,000) | AID 1239; in the data active = fold change above about 3.3
# STAT1 act: activators of IFN-gamma induced STAT1 signaling; NIH 3T3 STAT1-luciferase reporter, luminescence; 100% = IFN-gamma alone, no compound; activation (% of control), % at 5.5 µM; actives 2.6% (n = 200,000);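 active = activation above the screen-wide mean activation plus 3 SD, cut at about 130% in these data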;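 also: raw ratio to IFN-gamma control signal so 100% means no change and 0% no light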
# APP 5'UTR act: APP 5'UTR luciferase reporter activation. activation, % at 2 µM. SH-SY5Y APP 5'UTR luciferase reporter, luminescence; zero percent = DMSO vehicle wells. actives 1% (n = 190,000);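 active = activation above a set limit, based on mean plus 3 SD of controls, cut at about 140% in these data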
# APP 5UTR inh: APP translation inhibition | AID 1285 | actives 0.82% (n = 190,000) | inhibition, % at 2 µM | SH-SY5Y APP 5'UTR-luciferase reporter, luminescence;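 active = inhibition above a set limit, derived from the sample mean plus 3 SD, cut at about 45% in these data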
# Hsp70 activator: transcriptional activators of Hsp70. actives 0.04% (n = 200,000). activation, % at 10 µM. HeLa Hsp70 promoter luciferase reporter, luminescence; scaled: vehicle 0, proteasome-inhibitor control 100%;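 active = activation above the mean across all tested compounds plus 3 SD, cutoff set per campaign, cut at about 5.5% in these data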;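 also: 100% = MG132 at 30 µM as the positive control and 0% = DMSO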
# Wee1 degr inh: blocks degradation of human Wee1 kinase | P30291 | HeLa Luc-Wee1K328M stability, luciferase luminescence; 100% = proteasome inhibitor MG132 effect | reporter increase, % at 5 µM | actives 1.2% (n = 220,000);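 active = activation above the mean of all tested compounds plus 3 SD, set per screening run, cut at about 8.8% in these data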;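 also: cells exposed to compound for 20 h before luminescence read; 0% = DMSO alone and 100% = MG132 at 30 µM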
# Target sequence (P30291 whole entry K328M): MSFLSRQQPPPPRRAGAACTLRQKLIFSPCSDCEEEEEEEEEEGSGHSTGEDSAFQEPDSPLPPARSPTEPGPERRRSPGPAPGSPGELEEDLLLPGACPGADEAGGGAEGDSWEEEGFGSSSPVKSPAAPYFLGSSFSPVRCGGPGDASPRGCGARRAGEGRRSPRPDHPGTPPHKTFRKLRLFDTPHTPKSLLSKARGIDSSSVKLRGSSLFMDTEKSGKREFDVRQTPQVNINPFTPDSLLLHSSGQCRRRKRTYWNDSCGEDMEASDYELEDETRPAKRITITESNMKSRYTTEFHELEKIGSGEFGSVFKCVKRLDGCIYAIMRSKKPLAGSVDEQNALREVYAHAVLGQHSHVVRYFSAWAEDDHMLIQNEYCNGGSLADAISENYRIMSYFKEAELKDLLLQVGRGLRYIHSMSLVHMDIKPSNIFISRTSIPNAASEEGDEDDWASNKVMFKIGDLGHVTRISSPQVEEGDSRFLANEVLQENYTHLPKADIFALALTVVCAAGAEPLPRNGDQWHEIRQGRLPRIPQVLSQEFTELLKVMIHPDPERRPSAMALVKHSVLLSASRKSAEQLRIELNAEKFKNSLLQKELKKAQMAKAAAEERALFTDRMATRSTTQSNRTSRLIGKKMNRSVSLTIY
# Starred values were filed as active, the others as inactive; . = not tested or not shown.
SMILES,NF-kB neuron act,STAT1 act,APP 5'UTR act,APP 5UTR inh,Hsp70 activator,Wee1 degr inh
Cc1[nH]n(C2=NCCS2)c(=O)c1N=Nc1cccc(C(F)(F)F)c1,1.1,96,-53,53*,0,-1
O=C(O)c1ccc(/C=N/Nc2cccc(C(F)(F)F)c2)cc1,1.1,149*,24,-24,0,-2
Nc1ccccc1SCC(=O)N1CCc2ccccc21,1.8,116,20,-20,0,-1
CC(NC(=O)COc1ccccc1-c1ccccc1)c1ccccc1 (centres undefined),0.98,91,24,-24,0,-2
O=C(COc1ccccc1)N/N=C/c1ccc(O[C@@H]2O[C@H](CO)[C@@H](O)[C@H](O)[C@H]2O)cc1,1.3,108,-4,4,0,10*
O=C1C(C=Nc2ccccc2O)=C(O)c2ccccc21,5*,98,114,-114,0,3
Cc1cc2nc(-c3cccnc3SCC(=O)NCc3ccco3)[nH]c2cc1C,5.3*,99,119,-119,0,2
Cc1ccc(NC(=O)c2cc(NC(=O)c3ccco3)ccc2N2CCOCC2)cc1Cl,1.1,101,1,-1,1,-2
COc1ccc(-c2cc(C(F)F)n3ncc(C(=O)N4CCc5ccccc54)c3n2)cc1,1.2,102,-87,87*,0,2
CCN(CC)c1ccc(NC(=O)c2ccc(Br)o2)cc1,7*,133*,178*,-178,0,7
CCOc1ccc(/C=C2/SC(=S)N(C(C(=O)O)c3ccccc3)C2=O)cc1OCC (centres undefined),1.1,99,-1,1,0,17*
Cc1ccc(C(=O)Nc2nc(C)c(C(=O)Nc3ccc4c(c3)CCC4)s2)cc1,1.1,128,-66,66*,0,9.8*
CCCc1nc(N)c(C#N)c(N)c1C#N,0.87,99,5,-5,0,-2
c1ccc(-c2ccc(-c3nc(-c4ccncc4)no3)cc2)cc1,6.8*,136*,177*,-177,0,-1
O=C(NCc1ccncc1)C(=O)NCC(c1ccccc1)c1ccccc1,1.2,113,-4,4,0,0
COc1ccc(NC(=O)c2ccccn2)cc1,3.3*,84,80,-80,0,1
Cc1ccc(NC(=O)c2ccccc2)cc1,3.5*,135*,97,-97,0,0
O=C(/C=C/Nc1cccc(C(F)(F)F)c1)c1ccco1,2.1,133*,77,-76,0,2
COc1cccc(/C=N/Nc2ncnc(Cl)c2N)c1O,1.6,100,-78,78*,0,1
O=C(CCCC(=O)NCCc1ccccc1)NCCc1ccccc1,1.1,94,-11,11,0,1
COc1ccc(OC)c(NC(=O)Cc2coc3ccc4ccccc4c23)c1,0.76,102,-68,68*,0,5
O=C(CCC(=O)c1cccs1)NC(c1ccccc1)c1ccccc1,0.87,108,7,-8,0,1
O=C(c1cccc2ccccc12)N1CCN=C1SCc1ccc([N+](=O)[O-])cc1,0.67,93,17,-17,0,-1
NC(=O)c1cccnc1Nc1cccc([N+](=O)[O-])c1,2.5,134*,88,-88,0,-2
O=S(=O)(Nc1cc(Sc2ncn[nH]2)c(O)c2ccccc12)c1ccccc1,0.91,87,-76,76*,0,-5
SMILES,NF-kB neuron act,STAT1 act,APP 5'UTR act,APP 5UTR inh,Hsp70 activator,Wee1 degr inh
Cc1ccc(-c2csc(NC(=O)c3ccc(C)o3)n2)cc1,1.1,96,13,-13,0,1
COC(=O)C1=C(C)NC(=S)NC1/C=C/c1ccccc1 (centres undefined),0.88,98,-4,4,0,1
Cn1c(CCN2CCCCC2)nc2cc([N+](=O)[O-])ccc21,1.3,100,-5,5,0,-2
COC(=O)N/N=C/c1cc(C)n(-c2ccc(Br)cc2)c1C,.,.,.,.,.,-2
c1ccc(CSc2ncn(-c3ccccc3)n2)cc1,4.3*,144*,130,-130,0,2
Oc1ccc(N2CCN(C(=S)NCCc3ccccc3)CC2)cc1,4.7*,87,-1,1,0,-2
O=C1c2ccccc2C(Nc2ccc(-c3nc4ccccc4[nH]3)cc2)N1Cc1ccco1 (centres undefined),0.59,104,14,-14,0,-1
CCOc1ccc(N=c2scc(-c3ccccc3)n2CCO)cc1,1.3,112,50,-50,0,-1
Cc1sc(NC(=O)CCCC(=O)O)c(C(N)=O)c1-c1ccccc1,.,93,-49,49*,0,5
COC(=O)c1cc(NS(=O)(=O)c2ccc(C)c3ccccc23)ccc1N1CCOCC1,.,.,.,.,.,9.0*
Cc1nc(NC(=O)c2ccc(F)cc2)sc1C(=O)Nc1ccc2c(c1)CCC2,1.3,107,28,-28,0,0
COc1cc(C(=O)Nc2ccc3c(c2)OCCO3)ccc1OC(F)F,3.4*,140*,75,-75,0,1
CC(=O)Nc1ccc2nc(NC(=O)CCc3ccccc3)sc2c1,1.1,134*,8,-8,0,-3
O=C(/C=C/Nc1ccc(Oc2ccccc2)cc1)c1ccco1,5.4*,140*,164*,-164,0,3
c1ccc(-c2cn(-c3ccccc3)c3ncnc(NCCCN4CCOCC4)c23)cc1,0.65,104,-8,8,0,7
CN(C)c1ccc(N=c2sc3ccccc3n2C)cc1,4.6*,138*,74,-74,0,3
COc1ccc(C(=O)Nc2ccc(Cl)cn2)cc1Cl,2.9,140*,92,-92,0,-1
Cc1cccc(N2CCN(C(=O)CCCOc3ccccc3)CC2)c1C,2,132*,101,-101,0,5
CC(C(=O)N1CCOCC1)N1C(=O)C2C3C=CC(C4CC34)C2C1=O (centres undefined),0.88,104,40,-40,0,1
COC(=O)CSc1nc(-c2cccs2)ccc1C#N,7.3*,133*,152*,-152,0,-1
Cc1cnc(NC(=O)/C=C/c2ccc(Br)o2)s1,.,.,.,.,.,-2
COc1ccc(CNC(=O)c2ccc(SC)cc2OC)cc1,0.99,101,-16,16,-1,1
O=C(OCCN1C(=O)c2cccc3c(N4CCOCC4)ccc(c23)C1=O)c1ccccc1Cl,0.34,91,-15,15,0,-1
CCCOc1ccc(CC2CCC(=O)NC2=O)cc1 (centres undefined),1.4,102,-1,1,0,-1
COC(=O)c1c(N)sc2c1CC(C)(C)OC2,0.96,104,-7,7,0,0
Cc1ccc2nc3sc(C(=O)Nc4c(C)[nH]c(=O)[nH]c4=O)c(N)c3cc2c1,0.73,94,16,-16,0,2
Cc1cc(C)c2c3c(sc2n1)C1(CCSCC1)C(C#N)=C(N)O3,1.1,100,12,-12,0,-2
Cc1cccc(-c2cc3nc4c(c(NCc5ccco5)n3n2)CCCC4)c1,3.2,135*,124,-124,0,1
Cc1cccc(C)c1NC(=O)CS(=O)CC(=O)NCCCc1ccccc1 (centres undefined),0.98,93,-2,2,0,-2
